HP1b binding inh – HP1-beta chromodomain-methylated histone interaction inhibition. P83916. AlphaScreen HP1-beta / biotin-H3K9me3 peptide binding. Potency, µM (titrated, usually from 114 µM), without a hit: at the top dose activity change, negative = inhibition, hits mostly inhibitors. 390,000 tested, 0.56% active; also: nearly all actives have a fitted effect of over 70% in size
Target sequence (P83916 whole entry, looked up): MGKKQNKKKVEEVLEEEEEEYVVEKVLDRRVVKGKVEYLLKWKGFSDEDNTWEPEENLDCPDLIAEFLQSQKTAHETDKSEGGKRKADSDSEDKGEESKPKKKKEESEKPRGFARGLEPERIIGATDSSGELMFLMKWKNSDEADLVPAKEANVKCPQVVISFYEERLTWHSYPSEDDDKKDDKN
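Compound inhibition of the preformed complex between 50 nM HP1-beta and 50 nM biotinylated H3K9me3 peptide was read by AlphaScreen. Buffer was PBS pH 7.4 with 0.01% Tween-20. Incubations ran 30 min at room temperature, with 10 ug/mL donor/acceptor beads.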
BAZ2B block – blocks human BAZ2B | Q9UIF8 | AlphaScreen BAZ2B-H3K14Ac peptide displacement | Potency, µM (top dose mostly 114 µM), without a hit: top-dose activity change, negative = inhibition, most hits filed as inhibitors | 360,000 tested, 4.4% active; also: % is scaled to controls: 0 for no effect and ±100 for the full control effect; nearly all actives have a fitted effect of over 60% in size
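Compounds, titrated to a top concentration of 110 uM, were incubated 30 min at room temperature with preformed BAZ2B/acetyl-K14 H3 peptide complex (50 nM each). Proximity signal was measured by AlphaScreen after 20 min with beads.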
JMJD2A Tudor inh – JMJD2A Tudor domain (human) inhibition | Potency, µM (highest dose often 114 µM), for the others: top-dose activity change, negative = inhibition, actives largely listed as inhibitors | 390,000 tested, 4.4% active | O75164 | AID 504339 | AlphaScreen JMJD2A-Tudor / H3K4me3 peptide binding; also: % is scaled to controls: 0 for no effect and ±100 for the full control effect; nearly all actives have a fitted effect of over 50% in size
L3MBTL1 inh – L3MBTL1 (human) inhibition; Q9Y468; AlphaScreen L3MBTL1–H3K9me1 peptide binding; Potency, µM (titrated, usually from 57.1 µM), without a hit: top-dose activity, negative = inhibition, actives largely listed as inhibitors; 230,000 tested, 0.66% active; also: % is scaled to controls: 0 for no effect and ±100 for the full control effect; nearly all actives have a fitted effect of over 60% in size
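AlphaScreen assay: L3MBTL1 (50 nM final) was preincubated 30 min at room temperature with biotinylated H3(1-15)K9me1 peptide (75 nM final), then 30 min with library compounds; streptavidin donor and nickel chelate acceptor beads (10 ug/mL final) added, 30 min dark.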
G9a inh – inhibitors of human histone lysine methyltransferase G9a; AID 504332; 350,000 tested, 8.8% active; G9a H3K9 monomethylation, AlphaScreen, 2 h; Potency, µM (series often up to 102 µM), inactives show at the highest dose activity, negative = inhibition, usual class: inhibitors; Q96KQ7; also: % is scaled to controls: 0 for no effect and ±100 for the full control effect; nearly all actives have a fitted effect of over 75% in size
Target sequence (Q96KQ7 913-1193 limits assumed): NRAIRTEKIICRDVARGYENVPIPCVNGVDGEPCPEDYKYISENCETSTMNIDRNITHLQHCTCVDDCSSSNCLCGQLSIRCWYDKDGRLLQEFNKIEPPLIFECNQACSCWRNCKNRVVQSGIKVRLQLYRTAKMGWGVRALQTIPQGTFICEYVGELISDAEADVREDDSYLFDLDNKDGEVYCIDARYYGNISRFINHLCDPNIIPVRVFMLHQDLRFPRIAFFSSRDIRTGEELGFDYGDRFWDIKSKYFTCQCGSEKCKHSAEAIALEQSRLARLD
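Step 1: enzyme (final 20 nM) with compound, 15 min RT. Step 2: substrate peptide 500 nM and SAM 20 uM, 2 h RT. Step 3: anti-H3K9me1 antibody and AlphaScreen beads, 10 min, then plate read.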
Sfp inh – inhibitors of Bacillus subtilis Sfp phosphopantetheinyl transferase | Q9F4F7 | Biochemical Sfp PPTase activity, qHTS | Potency, µM, inactives show largest response in the series, negative = inhibition, actives largely listed as inhibitors | 310,000 tested, 3.5% active | AID 1490;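 also: the enzyme is Sfp with the accession as filed and its product quenches rhodamine fluorescence; 0% = enzyme reaction without inhibitor and -100% = no enzyme wells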
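Step 1, compound plus 15 nM Sfp-PPTase, 15 min, room temperature. Step 2, add rhodamine-CoA (5 uM) and BHQ-2-YbbR (12.5 uM). Step 3, read 525/598 nm fluorescence at 0 and 30 min.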
* = called active by the depositor; ? = inconclusive; . = no result given; [ ] = remark or other dose. Compounds with a hit are over-represented: about 12% of the library has one in this group of screens. Calls follow the shape of the dose curve; as a rule, active = well fitted curve in the direction sought with a large enough effect; inconclusive = small, poorly fitted or top-dose-only effect, or another doubt; inactive = no such curve, though single readings can be large; an effect the other way counts as inactive or inconclusive. Potency is read from the fitted curve at half-maximal effect.

SMILES	HP1b binding inh	BAZ2B block	JMJD2A Tudor inh	L3MBTL1 inh	G9a inh	Sfp inh
C#CCCCO/N=C1/[C@H]2O[C@@H]2[C@@H](O)[C@H]2[C@H]1CCn1c(=O)n(Cc3cc4c(cc3Cl)OCO4)c(=O)n12	.	.	.	.	.	13.9%
COc1cc(F)ccc1S(=O)(=O)N1CCN(Cc2ccccc2)CC1	28.2%	1.6%	-2.0%	0.9%[2.29 µM]	-7.8%[0.501 µM]	0.4%
COc1cc(S(=O)(=O)N(Cc2cccc(OC)c2OC)CC2CCCO2)ccc1-n1cnnn1 (stereo not given)	29.1%	-38.8%	-21.5%	.	50.1µM*	14.0%
CCCc1ccc(C2Sc3ccccc3NC3=C2C(=O)c2ccccc23)cc1 (stereo not given)	?	10µM*	15.8µM*	.	7.94µM*	.
CCc1cccc(NC(=O)C2CCC(CNS(=O)(=O)c3ccc(Br)s3)CC2)c1 (stereo not given)	33.7%	-0.1%	-18.2%	.	13.7%[59 µM]	.
O=C(NCCC1=CCCCC1)c1ccc2c(c1)N(Cc1ccccc1)C(=O)c1ccccc1S2(=O)=O	26.9%	-9.6%	-12.1%	.	-31.7%[59 µM]	.
Cc1ccccc1NC(=O)c1cc(N)ccc1N1CCCCC1	-4.7%	?	?	-10.5%	31.6µM*	-15.9%
CCOC(=O)c1c(SCC(=O)Nc2nc3ccc(C)cc3s2)nc(=O)[nH]c1C	25.6%	-2.3%	-9.1%	.	7.7%[59 µM]	.
CN(C)CCCN(C(=O)c1ccc2c(c1)OCCO2)c1nc2cc3c(cc2s1)OCO3	16.3%	-14.5%	-22.9%	.	.	10.4%
O=C(CSc1nc2ccccc2n1Cc1cccc(C(F)(F)F)c1)NCc1ccccc1	34.3%	-13.1%	-7.6%	.	16.1%[59 µM]	.
CC(Nc1cccc([N+](=O)[O-])c1)C(=O)Nc1ccc(S(=O)(=O)N2CCCC2)cc1 (stereo not given)	3.1%	-8.8%	-32.2%	-0.4%	50.1µM*	.
Cn1c(=O)c2sccc2n2c(CCC(=O)N3CCN(c4cccc(Cl)c4)CC3)nnc12	21.2%	1.6%	0.3%	.	2.0%[59 µM]	.
O=C(NCc1n[nH]c(=S)n1-c1ccc(Cl)c(Cl)c1)c1ccco1	17.6%	-7.6%	50.1µM*	.	7.9%[12.7 µM]	-12.5%
OCC1OC(n2cnc3c(=S)nc[nH]c32)C(O)C1O (stereo not given)	?	.	20µM*	.	15.8µM*	3.55µM*
CCc1ccc(CNCCNC(=O)c2ccco2)cc1	15.5%[57 µM]	.	-24.4%	.	.	.
CCCCSc1nc(C(=O)O)cc(=O)[nH]1	39.7%	-1.9%	39.8µM*	9.7%	39.8µM*	?
O=C(Cn1cc(COc2ccc(Br)cc2[N+](=O)[O-])nn1)c1ccc(O)cc1	20.0%	.	50.1µM*	.	.	.
Cc1ccc(C(C)C)c(OCCCN(C)Cc2ccccc2)c1	?	?	22.4µM*	16.4%	10µM*	-74.8%
Cc1ccc(N2CCN(CC(O)COc3cccc4ccccc34)CC2)cc1 (stereo not given)	?	35.5µM*	44.7µM*	.	39.8µM*	?
O=C(NC1CCN(Cc2ccccc2)CC1)c1ccc(Cn2c(=O)c3ccccc3n(Cc3ccc(F)cc3)c2=O)cc1	14.3%	-5.5%	-19.8%	.	-34.0%[59 µM]	.
CCOC(=O)c1ccc(S(=O)(=O)Nc2ccc(N3CCOCC3)cc2)cc1	0.1%	-23.5%	-23.1%	.	79.4µM*	11.4%
Cc1ccc(C(=O)/C=C/c2ccc(-c3ccc(C)cc3)o2)cc1	-24.6%	-34.2%	79.4µM*	-0.4%	?	8.91µM*
O=C(c1cc(Cl)ccc1F)N1CCCC(Nc2ccc3c(c2)OCCO3)C1 (stereo not given)	-12.8%	?	?	.	79.4µM*	-1.1%
CN(C)S(=O)(=O)c1cccc(NC(=S)N/N=C/c2cc(Br)ccc2O)c1	-19.0%	17.8µM*	28.2µM*	10µM*	.	4.9%
Cc1ccc(Cl)cc1NC(=O)N1CCC(CN2CCCCCC2)CC1	26.1%	3.0%	-2.6%	.	-23.0%[59 µM]	.
SMILES	HP1b binding inh	BAZ2B block	JMJD2A Tudor inh	L3MBTL1 inh	G9a inh	Sfp inh
COc1ccc(NC(=O)Cn2nnc(C(=O)NCc3cccs3)c2N)c(OC)c1	-19.0%	-15.7%	22.4µM*	.	0.4%[59 µM]	-19.0%
O=C(O)c1ccc2c(c1)C(=O)/C(=C/c1ccccc1)C2=O	44.7µM*	50.1µM*	?	3.16µM*	12.6µM*	-0.9%
CCn1c(SCC(=O)OC)nc2sc3c(c2c1=O)CC(C)(C)OC3	10.2%	-5.6%	-5.6%	3.5%	22.0%[12.7 µM]	4.8%
Cc1ccc(NC(=O)CCCN2C(=O)COc3ccc(C)cc32)c(Cl)c1	14.9%	-7.1%	-5.7%	.	4.0%[59 µM]	.
CC1(C)CC(NC(=O)c2ccc(Cl)cc2)CC(C)(C)N1	1.1%	2.6%	-18.2%	10.3%	16.5%	16.9%
Cc1ccc(-c2csc3ncnc(SCc4ccc(C(=O)O)cc4)c23)cc1	17.4%	50.1µM*	?	-2.3%	.	50.1µM*
COc1cc2c(cc1OC)C(c1ccc(SC)cc1)CC(=O)N2 (stereo not given)	-5.1%	?	?	-14.7%	.	89.1µM*
CO[C@H]1/C=C/O[C@@]2(C)Oc3c(C)c(O)c4c(O)c(c(/C=N\N5CCN(C6CCCC6)CC5)c(O)c4c3C2=O)NC(=O)/C(C)=C\C=C\[C@H](C)[C@H](O)[C@@H](C)[C@@H](O)[C@@H](C)[C@H](OC(C)=O)[C@@H]1C	.	.	.	.	?	-19.1%
CCOc1ccccc1CNS(=O)(=O)c1ccc2c(c1)CCCN2C(C)=O	34.0%[57 µM]	3.9%	4.8%	.	13.9%[59 µM]	.
CCOC(=O)c1ccc(N2C(=O)c3n[nH]c(-c4ccco4)c3C2c2ccccc2OC)cc1 (stereo not given)	-18.5%	.	?	.	12.6µM*	.
O=C(N/N=C/c1cc(Cl)c(O)c(Cl)c1)c1cc2c(ccc3ccccc32)o1	-2.1%	56.2µM*	?	.	.	?
CCOC(=O)CN(Cc1ccccc1)C(C(=O)NC1CCCCC1)c1ccc(C)cc1 (stereo not given)	20.7%	11.5%	-8.5%	.	14.9%[59 µM]	.
CC(C)(C)C(CCl)C(=O)NN=C(c1ccccc1)c1ccccc1 (stereo not given)	49.2%	?	100µM*	15.1%	-29.3%[2.33 µM]	.
CC(=O)Oc1oc(-c2ccccc2)nc1C=Nc1ccccc1	37.1%	-5.0%[57.1 µM]	-17.6%	0.2%	50.1µM*	-16.6%
O=C(Oc1ccc2c(=O)c(Cl)coc2c1)c1ccncc1	40.4%	?	-1.6%[57.1 µM]	-1.7%	35.5µM*	-18.1%
O=C(C1CCCN(Cc2cc(Br)ccc2O)C1)N1CCCCC1 (stereo not given)	-7.4%	50.1µM*	7.94µM*	.	25.1µM*	-15.0%
CC1CCN(C(=O)Cn2cc(SCC(=O)NCc3ccccc3Cl)c3ccccc32)CC1	11.5%	-28.7%	-15.8%	.	-9.1%[59 µM]	.
CCc1ccccc1NC(=O)Cn1c(=O)n(Cc2ccc(OC)cc2)c(=O)c2oc3ccccc3c21	5.7%	-3.7%	-13.2%	.	2.0%[59 µM]	.
COc1cc(C(=O)Nc2ccc(-c3cc(C(F)(F)F)nn3-c3ccccc3)cc2)cc(OC)c1OC	16.7%	-23.1%	-23.1%	.	-9.8%[59 µM]	.
Cc1ccc(N2C(=O)C3C4C=CC(CC4)C3C2=O)cc1[N+](=O)[O-] (stereo not given)	31.8%	79.4µM*	-0.7%	6.1%[2.29 µM]	-46.4%[0.501 µM]	31.6µM*

Source: PubChem
